Test results published in the supplement of paper PMC8728848.
The full list was thinned out, with the strongest signals kept by preference.

Key:
Experiment in all cases: glycan array binding signal (z-score within array); higher = stronger binding
Settings in all cases: glycan notation: IUPAC condensed, linker removed
[1] = target: Fuc(a1-2)Gal(b1-3)GlcNAc(b1-2)Man(a1-3)[Fuc(a1-2)Gal(b1-3)GlcNAc(b1-2)Man(a1-6)]Man(b1-4)GlcNAc(b1-4)[Fuc(a1-6)]GlcNAc
How it was run: (§1)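 Arrays were curated from the Consortium for Functional Glycomics database, 3228 in total, and kept only where the protein sequence was available. Binding is expressed as a within-array Z-score. This score was averaged across arrays of the same protein sequence at different concentrations or buffers and across linkers, and negative values can be read as non-binding.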

[2] = target: Fuc(a1-2)Gal(b1-4)[Fuc(a1-3)]GlcNAc
How it was run: as §1

[3] = target: Fuc(a1-2)Gal(b1-4)[Fuc(a1-3)]GlcNAc(b1-2)Man(a1-3)[Fuc(a1-2)Gal(b1-4)[Fuc(a1-3)]GlcNAc(b1-2)Man(a1-6)]Man(b1-4)GlcNAc(b1-4)[Fuc(a1-6)]GlcNAc
How it was run: as §1

[4] = target: Fuc(a1-2)[Gal(a1-3)]Gal
How it was run: as §1

[5] = target: Fuc(a1-2)[GalNAc(a1-3)]Gal(b1-3)GlcNAc(b1-2)Man(a1-3)[Fuc(a1-2)[GalNAc(a1-3)]Gal(b1-3)GlcNAc(b1-2)Man(a1-6)]Man(b1-4)GlcNAc(b1-4)GlcNAc
How it was run: as §1

[6] = target: Fuc(a1-2)[GalNAc(a1-3)]Gal(b1-3)GlcNAc(b1-2)Man(a1-3)[Fuc(a1-2)[GalNAc(a1-3)]Gal(b1-3)GlcNAc(b1-2)Man(a1-6)]Man(b1-4)GlcNAc(b1-4)[Fuc(a1-6)]GlcNAc
How it was run: as §1

[7] = target: Fuc(a1-2)[GalNAc(a1-3)]Gal(b1-3)GlcNAc(b1-6)GalNAc
How it was run: as §1

[8] = target: Fuc(a1-3)[Gal(b1-4)]GlcNAc6S
How it was run: as §1

[9] = target: Gal(a1-3)Gal(b1-3)GlcNAc(b1-2)Man
How it was run: as §1

[10] = target: Gal(a1-4)Gal(b1-4)GlcNAc(b1-2)Man(a1-3)[Gal(a1-4)Gal(b1-4)GlcNAc(b1-2)Man(a1-6)]Man(b1-4)GlcNAc(b1-4)GlcNAc
How it was run: as §1

[11] = target: Gal(b1-3)Gal
How it was run: as §1

[12] = target: Gal(b1-3)GlcNAc(b1-2)Man(a1-3)[Gal(b1-3)GlcNAc(b1-2)Man(a1-6)]Man(b1-4)GlcNAc(b1-4)[Fuc(a1-6)]GlcNAc
How it was run: as §1

[13] = target: Gal(b1-3)GlcNAc(b1-2)Man(a1-3)[GlcNAc(b1-4)][Gal(b1-3)GlcNAc(b1-2)Man(a1-6)]Man(b1-4)GlcNAc(b1-4)GlcNAc
How it was run: as §1

[14] = target: Gal(b1-4)GalNAc(a1-3)[Fuc(a1-2)]Gal(b1-4)GlcNAc
How it was run: as §1

[15] = target: Gal(b1-4)GlcNAc(b1-2)Man
How it was run: as §1

[16] = target: Gal(b1-4)GlcNAc(b1-2)Man(a1-3)[GlcNAc(b1-2)Man(a1-6)]Man(b1-4)GlcNAc(b1-4)GlcNAc
How it was run: as §1

[17] = target: Gal(b1-4)GlcNAc(b1-2)[Gal(b1-4)GlcNAc(b1-4)]Man(a1-3)[Gal(b1-4)GlcNAc(b1-2)Man(a1-6)]Man(b1-4)GlcNAc(b1-4)GlcNAc
How it was run: as §1

[18] = target: Gal(b1-4)GlcNAc(b1-3)Gal(b1-4)GlcNAc(b1-2)Man(a1-3)[Gal(b1-4)GlcNAc(b1-3)Gal(b1-4)GlcNAc(b1-2)Man(a1-6)]Man(b1-4)GlcNAc(b1-4)[Fuc(a1-6)]GlcNAc
How it was run: as §1

[19] = target: Gal(b1-4)GlcNAc(b1-3)Gal(b1-4)GlcNAc(b1-3)Gal(b1-4)GlcNAc(b1-3)Gal(b1-4)GlcNAc(b1-2)Man(a1-3)[Gal(b1-4)GlcNAc(b1-3)Gal(b1-4)GlcNAc(b1-3)Gal(b1-4)GlcNAc(b1-3)Gal(b1-4)GlcNAc(b1-2)Man(a1-6)]Man(b1-4)GlcNAc(b1-4)[Fuc(a1-6)]GlcNAc
How it was run: as §1

[20] = target: Gal(b1-4)GlcNAc(b1-3)Gal(b1-4)GlcNAc(b1-3)Gal(b1-4)GlcNAc(b1-3)Gal(b1-4)GlcNAc(b1-3)Gal(b1-4)GlcNAc(b1-2)Man(a1-3)[Gal(b1-4)GlcNAc(b1-3)Gal(b1-4)GlcNAc(b1-3)Gal(b1-4)GlcNAc(b1-3)Gal(b1-4)GlcNAc(b1-3)Gal(b1-4)GlcNAc(b1-2)Man(a1-6)]Man(b1-4)GlcNAc(b1-4)[Fuc(a1-6)]GlcNAc
How it was run: as §1

[21] = target: Gal(b1-4)GlcNAc(b1-6)GalNAc
How it was run: as §1

[22] = target: Gal3S(b1-3)GalNAc
How it was run: as §1

[23] = target: Gal3S(b1-3)GlcNAc
How it was run: as §1

[24] = target: Gal3S(b1-4)Glc
How it was run: as §1

[25] = target: GalNAc(b1-3)Gal(a1-4)Gal(b1-4)GlcNAc
How it was run: as §1

[26] = target: GalNAc3S(b1-4)GlcNAc
How it was run: as §1

[27] = target: GlcNAc(a1-4)Gal(b1-4)GlcNAc(b1-3)Gal(b1-4)GlcNAc(b1-3)Gal(b1-4)GlcNAc
How it was run: as §1

[28] = target: GlcNAc(b1-2)[GlcNAc(b1-4)]Man(a1-3)[GlcNAc(b1-2)Man(a1-6)]Man(b1-4)GlcNAc(b1-4)GlcNAc
How it was run: as §1

[29] = target: GlcNAc(b1-2)[GlcNAc(b1-6)]Man(a1-6)[GlcNAc(b1-4)][GlcNAc(b1-2)Man(a1-3)]Man(b1-4)GlcNAc(b1-4)GlcNAc
How it was run: as §1

[30] = target: GlcNAc(b1-3)Gal(b1-4)GlcNAc(b1-6)[Gal(b1-3)]GalNAc
How it was run: as §1

[31] = target: GlcNAc(b1-3)Man
How it was run: as §1

[32] = target: GlcNAc(b1-4)[GlcNAc(b1-6)]GalNAc
How it was run: as §1

[33] = target: Man(a1-3)[Man(a1-6)]Man(a1-6)[Man(a1-2)Man(a1-3)]Man(b1-4)GlcNAc(b1-4)GlcNAc
How it was run: as §1

[34] = target: Neu5Ac(a2-3)Gal(b1-3)GlcNAc(b1-2)[Neu5Ac(a2-3)Gal(b1-3)GlcNAc(b1-4)]Man(a1-6)[Neu5Ac(a2-3)Gal(b1-3)GlcNAc(b1-2)Man(a1-3)]Man(b1-4)GlcNAc(b1-4)GlcNAc
How it was run: as §1

[35] = target: Neu5Ac(a2-3)Gal(b1-4)GlcNAc(b1-2)Man(a1-3)[GlcNAc(b1-4)][Neu5Ac(a2-3)Gal(b1-4)GlcNAc(b1-2)Man(a1-6)]Man(b1-4)GlcNAc(b1-4)GlcNAc
How it was run: as §1

[36] = target: Neu5Ac(a2-3)Gal(b1-4)GlcNAc(b1-2)[Neu5Ac(a2-3)Gal(b1-4)GlcNAc(b1-4)]Man(a1-3)[GlcNAc(b1-4)][Neu5Ac(a2-3)Gal(b1-4)GlcNAc(b1-4)Man(a1-6)]Man(b1-4)GlcNAc(b1-4)GlcNAc
How it was run: as §1

[37] = target: Neu5Ac(a2-3)Gal(b1-4)GlcNAc(b1-6)GalNAc
How it was run: as §1

[38] = target: Neu5Ac(a2-3)Gal(b1-4)[Fuc(a1-3)]GlcNAc(b1-3)Gal(b1-4)[Fuc(a1-3)]GlcNAc(b1-3)Gal(b1-4)[Fuc(a1-3)]GlcNAc
How it was run: as §1

[39] = target: Neu5Ac(a2-6)Gal(b1-4)GlcNAc(b1-3)[Neu5Ac(a2-6)Gal(b1-4)GlcNAc(b1-6)]GalNAc
How it was run: as §1

[40] = target: Neu5Gc(a2-3)Gal(b1-3)GlcNAc
How it was run: as §1

[41] = target: Neu5Gc(a2-6)Gal(b1-4)GlcNAc
How it was run: as §1

[42] = target: Neu5Gc(a2-6)GalNAc
How it was run: as §1

B1: cFel (Cyprinus carpio), P68512 (protein)
chain: LDCTVIDGNLKQIDAGSGSVVGVNNLNETFVLIDNVFTKISGSLKHFSVGPAGQLGVNTANNIFKYQSGGFVQLAGLLKQVDAGGDQIIAGVNMYDDIYCLNMDANNKWPSSNTPWVQINGKLKYYSCGPYSCWGVNSNDQIFIMKDVSSNVCSGSGSFINIPGLLSMIEVATDGSVFGVNSQGNLYQRTGVTRSKPDGTDWISMVACPNGHKHVSFDLGVLWLVCVDGSIRKCILTD
[1]
  glycan array binding signal (z-score): -0.998
[2]
  glycan array binding signal (z-score): 0.152
[3]
  glycan array binding signal (z-score): 3.47
[4]
  glycan array binding signal (z-score): 2.61
[5]
  glycan array binding signal (z-score): 0.309
[6]
  glycan array binding signal (z-score): 3.12
[7]
  glycan array binding signal (z-score): 2.93
[8]
  glycan array binding signal (z-score): 0.043
[9]
  glycan array binding signal (z-score): 0.809
[10]
  glycan array binding signal (z-score): -0.901
[11]
  glycan array binding signal (z-score): -0.479
[12]
  glycan array binding signal (z-score): -1.57
[13]
  glycan array binding signal (z-score): 3.37
[14]
  glycan array binding signal (z-score): 0.995
[15]
  glycan array binding signal (z-score): 0.263
[16]
  glycan array binding signal (z-score): 0.271
[17]
  glycan array binding signal (z-score): 3.29
[18]
  glycan array binding signal (z-score): -0.29
[19]
  glycan array binding signal (z-score): -0.084
[20]
  glycan array binding signal (z-score): 1.98
[21]
  glycan array binding signal (z-score): 1.54
[22]
  glycan array binding signal (z-score): -0.627
[23]
  glycan array binding signal (z-score): -0.636
[24]
  glycan array binding signal (z-score): 1.24
[25]
  glycan array binding signal (z-score): 4.96
[26]
  glycan array binding signal (z-score): -0.547
[27]
  glycan array binding signal (z-score): -0.344
[28]
  glycan array binding signal (z-score): -0.869
[29]
  glycan array binding signal (z-score): -0.817
[30]
  glycan array binding signal (z-score): 1.15
[31]
  glycan array binding signal (z-score): 3.22
[32]
  glycan array binding signal (z-score): -0.003
[33]
  glycan array binding signal (z-score): 0.309
[34]
  glycan array binding signal (z-score): 0.972
[35]
  glycan array binding signal (z-score): 3.12
[36]
  glycan array binding signal (z-score): -0.578
[37]
  glycan array binding signal (z-score): -0.95
[38]
  glycan array binding signal (z-score): -1.09
[39]
  glycan array binding signal (z-score): 3.16
[40]
  glycan array binding signal (z-score): 2.89
[41]
  glycan array binding signal (z-score): -1.34
[42]
  glycan array binding signal (z-score): 0.828
